ATXN2 expr inh: reduces ATXN2 reporter expression in HEK-293 cells; 0.72% of 360,000 active; Potency, µM (highest dose often 57 µM), for inactives: at the highest dose activity change, negative = inhibition, most hits filed as inhibitors; AID 1745845; HEK-293 ATXN2-luciferase reporter, luminescence, 24 h; note: % is set by controls: 0 for no effect and ±100 for the full control effect; nearly all actives have a fitted effect of over 55% in size
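qHTS (up to 57 uM final) was run with 24 h compound exposure of reporter cells at 37 °C. Each well was multiplexed: SteadyGlo luminescence measured ATXN2-luciferase expression after a fluorogenic Gly-Phe-AFC viability readout (25 uM final).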
HT1080NT lethal: kills 2HG-producing HT-1080-NT fibrosarcoma cells; HT-1080-NT fibrosarcoma viability, CellTiter-Glo ATP luminescence, 48 h; AID 686970; Potency, µM (doses to about 46.1 µM), for the others: at the top dose activity, negative = less viability, hits mostly cytotoxic; 1.6% of 360,000 active;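 note: NT is the 2HG producing partner of a matched IDH1 knockdown line; 0% = DMSO-treated cells and -100% = media-only wells without cells; nearly all actives have a fitted effect of over 55% in size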
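Toxicity toward the 2HG-producing NT line was scored as %Activity, normalised to DMSO and no-cell wells, from CellTiter-Glo luminescence after 48 hours' treatment.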
HT1080 IDH1KD tx: kills HT-1080 cells with IDH1 knockdown; AID 686971; Potency, µM (highest dose often 46.1 µM), without a hit: at the highest dose activity, negative = toxicity, usual class: cytotoxic; HT-1080 IDH1 knockdown viability, ATP luminescence, 48 h; 2% of 360,000 active;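 note: 0% = DMSO wells and -100% = cell-free medium wells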
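IDH1KD HT-1080 cells, 750/well, RPMI + 5% FBS; compound pinned after 2 h settling; 48 h, 37 °C; CellTiter-Glo luminescence; % activity normalised to DMSO and no-cell wells; curves fitted, classed by r2 and efficacy.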
KB-3-1 cytotox: kills parental KB-3-1 adenocarcinoma cells; KB-3-1 viability, CellTiter-Glo ATP luminescence, 72 h; Potency, µM (doses to about 46.1 µM), actives largely listed as cytotoxic; 1.4% of 400,000 active; note: % is set by controls: 0 for no effect and ±100 for the full control effect; nearly all actives have a fitted effect of over 60% in size
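Parental KB-3-1 adenocarcinoma cells in phenol-red-free DMEM with 10% FBS were pin-treated with compounds at several concentrations, incubated 72 h at 37 °C, and viability read by CellTiter-Glo luminescence; concentration-effect curves were fitted after normalization.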
KB-V1 MDR tox: KB-V1 MDR subline cytotoxicity | Potency, µM (highest dose often 46.1 µM), actives largely listed as cytotoxic | KB-V1 MDR cells viability, CellTiter-Glo, 72 h | 3.4% of 400,000 active | AID 1347076; note: % is set by controls: 0 for no effect and ±100 for the full control effect; nearly all actives have a fitted effect of over 60% in size
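Readout: CellTiter-Glo luminescence, 10 min after addition. Cells: KB-V1 MDR subline, 72 h at 37 degrees C with compound. Analysis: corrected, normalized data fitted to concentration-effect curves.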
S2 tox: cell viability loss in ATXN counter-screen | S2 cells (HEK-293 line with an ATXN2-luciferase reporter) viability, CellTiter-Fluor protease fluorescence, 24 h | 0.49% of 400,000 active | Potency, µM (highest dose often 56.7 µM), most hits filed as cytotoxic; note: nearly all actives have a fitted effect of over 40% in size
An asterisk follows results filed as active; i = inactive; ? = inconclusive; . = no result shown; [ ] = dose if it differs, or a comment. Most compounds without a hit are left out; they make up all but 6.2% or so of the library. Calls come from the whole dose curve; as a rule, active = well fitted curve in the direction sought with a large enough effect; inconclusive = small, poorly fitted or top-dose-only effect, or another doubt; inactive = no such curve, though single readings can be large; an effect the other way counts as inactive or inconclusive. Potency is the fitted concentration of half-maximal effect.

SMILES	ATXN2 expr inh	HT1080NT lethal	HT1080 IDH1KD tx	KB-3-1 cytotox	KB-V1 MDR tox	S2 tox
Cc1cccnc1C(NC(=O)C1CCN(Cc2ccc(Oc3ccccc3)cc2)CC1)c1ccc(F)cc1 (centres undefined)	?	21µM*	?	?	?	?
COC(=O)[C@@]1(Cc2ccc(F)cc2)[C@H]2c3cc(C(=O)N(C)C)n(Cc4ccc(C)o4)c3C[C@H]2CN1C(=O)c1ccccc1	?	?	21µM*	?	16µM*	.
COc1cc(OC)cc(C(=O)NC(=S)N2CCCCCC2)c1	-7%	-20%	1%	i	18µM*	i
CN(CC(=O)Nc1cccc(F)c1)C(=O)c1ccc(NC2CC2)c([N+](=O)[O-])c1	-7%	0%	-10%	i	i	?
Fc1cccc(/C=N/Nc2nncc3ccccc23)c1	.	-23%	-1%	i	i	?
CC/C(=C\c1ccc(N(C)C)cc1)c1ccncc1	3%	?	?	21µM*	10µM*	i
CN(C)c1ccc(-c2noc(C3CCN(S(=O)(=O)c4cccc(Cl)c4)CC3)n2)cc1	-21%	6%	-2%	16µM*	6.5µM*	i
COc1ccc(-c2cc(C(=O)Nc3cccnc3)c3ccccc3n2)cc1OC	8%	-5%	-15%	?	9.2µM*	i
O=C(COc1ccc(Br)cc1)Nc1cccc2cccnc12	7%	.	.	i	i	i
CCCCNc1nc(Oc2ccc(OCCC)nn2)nc(N(C)C)n1	11%	.	.	i	i	?
CCc1ccccc1NC(=O)Cn1c(=O)n(-c2ccc(C)cc2)c(=O)c2cc(OC)c(OC)cc21	0%	.	.	i	i	i
Cc1cc(OC(C)C(=O)Nc2cccc(-c3nc4ccccc4o3)c2)cc(C)c1Cl (centres undefined)	7%	.	.	i	?	i
O=C(CC(C(=O)O)n1ccnc1)c1ccc(Cl)cc1 (centres undefined)	.	.	.	i	i	.
O=C(NC1CC1)c1cc(-c2ccc(Br)cc2)nc2ccccc12	.	6%	0%	i	i	.
O=C(NC(=S)Nc1ccc(N2CCCCC2)c(Cl)c1)c1ccc2c(c1)OCCO2	?	12µM*	18µM*	1.2µM*	?	?
CCOCc1c(C(=O)Nc2ccc3nc(N4CCOCC4)sc3c2)oc2ccccc12	-23%	-2%	-10%	?	21µM*	i
O=c1[nH]c(Nc2ccccc2)cc2cc(Br)ccc12	-32%	-12%	-23%	i	?	i
O=C(O)c1cccc(CN2C(=O)S/C(=C/c3cccc([N+](=O)[O-])c3)C2=O)c1	-22%	?	16µM*	i	i	i
COc1cc(C2c3cc4c(cc3OC(NNC(N)=O)C2C)OCO4)cc(OC)c1OC (centres undefined)	-1%	1.3µM*	?	0.52µM*	7.3µM*	i
C(=C\c1ccnc2ccccc12)/c1ccc(-[n+]2cc[n+](-c3ccc(/C=C/c4ccnc5ccccc45)cc3)cc2)cc1	.	.	.	i	i	.
Cc1cc(S(=O)(=O)Nc2ccc(-c3ccc(N4CCCCCC4)nn3)cc2)c(C)cc1Cl	7%	.	.	i	?	?
CSc1nnc(NC(=O)c2cc(=O)c3cc(C)c(C)cc3o2)s1	12%	.	.	i	?	i
Cc1onc(-c2ccccc2Cl)c1C(=O)Nc1cccc2cccnc12	-9%	-26%	?	i	12µM*	i
CNCc1c(OCc2ccccc2F)ccc2ccccc12	?	18µM*	?	i	12µM*	i
CCC(C)Sc1cc(C(F)(F)F)c(C(=O)Nc2ccc(Cl)cc2)cn1 (centres undefined)	?	?	23µM*	i	?	i
SMILES	ATXN2 expr inh	HT1080NT lethal	HT1080 IDH1KD tx	KB-3-1 cytotox	KB-V1 MDR tox	S2 tox
COc1ccc(S(=O)(=O)Nc2cc3c4c(oc3c3ccccc23)CCCC4=O)cc1	-30%	?	3.7µM*	7.3µM*	5.2µM*	?
c1ccc(-c2nnc(-c3ccccn3)s2)nc1	8.9µM*	-4%	-6%	?	i	i
COc1ccc(CC(N)c2csc(NC(=O)c3cc(C(C)(C)C)nn3Cc3ccccc3)n2)cc1 (centres undefined)	?	21µM*	21µM*	?	?	i
Cc1cccc(NC(=S)N(CCCN2CCCC2)Cc2cccn2Cc2ccc(Cl)cc2)c1	32µM*	13µM*	?	?	?	.
O=C(/C=C/c1ccccc1)NC(=S)NNC(=O)c1cnccn1	14µM*	-27%	?	?	?	?
CN(Cc1cn(C)nc1-c1ccc(Oc2ccccc2)cc1)Cc1cnc2ccccn12	.	29µM*	-20%	i	i	.
Cc1c(CCC(=O)NCCCCCC(=O)O)c(=O)oc2c(C)c3oc4c(c3cc12)CCCC4	.	0%	0%	i	i	i
COc1cc(C2c3cc4c(cc3OC(NCc3ccccc3)C2C)OCO4)cc(OC)c1OC (centres undefined)	-19%	1.6µM*	1.2µM*	0.58µM*	?	?
N#Cc1ccc(-c2cccs2)nc1SCc1c(F)cccc1Cl	-15%	.	.	?	?	?
Cc1cccc(CS(=O)(=O)c2ncc(Cl)c(C(=O)NCc3ccc4c(c3)OCO4)n2)c1	.	-13%	-17%	i	i	?
Cc1cc(C)n(-c2nc(NCCCN(C)C)c3c4c(sc3n2)COC(C)(C)C4)n1	10%	-14%	-25%	i	i	i
CC(C)C[C@H](NC(=O)OC(C)(C)C)c1nnc(SCc2ccccc2)o1	-12%	-8%	-22%	i	?	i
O=C(O)C1CCCCC1C(=O)Nc1ccc(S(=O)(=O)N2CCCCCC2)cc1 (centres undefined)	-12%	-3%	-16%	i	i	i
Cc1oc(-c2ccccc2F)nc1CS(=O)CC(=O)NC(C)C (centres undefined)	.	.	.	i	i	.
CC(C)(C)NCC(O)COc1c(F)cc(Br)cc1F (centres undefined)	-19%	9%	0%	i	i	i
CC(=O)NCCNC(=O)C1(C)Cc2c(-c3ccccc3)ccnc2O1 (centres undefined)	3%	?	1%	i	i	i
COc1ccc(CCNC(=O)c2ccc3c(c2)N(Cc2cc(C)ccc2C)C(=O)c2ccccc2S3=O)cc1OC (centres undefined)	1%	.	.	i	i	i
COc1cc(CN2c3ccc(Br)cc3C(=O)CS2(=O)=O)cc(OC)c1	.	.	.	i	i	.
COc1cc(=O)n2c(c1C(=O)N(C)Cc1ccsc1)CCN(Cc1c(C)nc3sccn13)CC2	.	.	.	.	.	i
FC(F)(F)c1cccc(-c2nnc(-c3ccccc3)c(N3CCOCC3)n2)c1	-22%	-21%[9.24 µM]	-28%	i	i	i

Assay outcomes: PubChem, National Center for Advancing Translational Sciences (NCATS)
